Laboratory results taken from the supplement of paper PMC6555819.

How the values were obtained:
Assay in all cases: PBM binding z-score (relative to random genomic background probes); higher = stronger binding; sequences stand for … in GC…GCGATTGACAGCGTAGAATGAAGG
[1] = tested on: FXR:RXRa (NR concentration 270 nM, RXRa partner concentration 90 nM)
Method in brief: (§1)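 Each nuclear receptor dimer, without ligand, was incubated for 1 h on custom Agilent 4×180K protein-binding microarrays. Binding was detected with antibodies against each partner (one per run), and scanned fluorescence was regression-normalized. The binding z-scores are referenced to random human genomic background probes.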

[2] = tested on: LXRa:RXRa (NR concentration 270 nM, RXRa partner concentration 90 nM)
Method in brief: as §1

[3] = tested on: LXRa homodimer (NR concentration 270 nM)
Method in brief: as §1

[4] = tested on: LXRb:RXRa (NR concentration 270 nM, RXRa partner concentration 90 nM)
Method in brief: as §1

[5] = tested on: LXRb homodimer (NR concentration 270 nM)
Method in brief: as §1

[6] = tested on: PPARa:RXRa (NR concentration 270 nM, RXRa partner concentration 90 nM)
Method in brief: as §1

[7] = tested on: PPARg:RXRa (NR concentration 180 nM, RXRa partner concentration 90 nM)
Method in brief: as §1

[8] = tested on: PPARg:RXRa 270nM:90nM, anti-RXR (NR concentration 270 nM, RXRa partner concentration 90 nM)
Method in brief: as §1

[9] = tested on: PPARg:RXRa 30nM:10nM, anti-RXR (NR concentration 30 nM, RXRa partner concentration 10 nM)
Method in brief: as §1

[10] = tested on: PPARg:RXRa 90nM:30nM, anti-RXR (NR concentration 90 nM, RXRa partner concentration 30 nM)
Method in brief: as §1

[11] = tested on: PPARg:RXRa DBDmut IVT, anti-RXR (DBD mutation: RXRa K156A/R161A, NR concentration 270 nM, RXRa partner concentration 90 nM)
Method in brief: as §1

[12] = tested on: PPARg:RXRa IVT, anti-PPARg (NR concentration 270 nM, RXRa partner concentration 90 nM)
Method in brief: as §1

[13] = tested on: PPARg DBDmut:RXRa IVT, anti-PPARg (DBD mutation: PPARg1 K132A/R137A, NR concentration 270 nM, RXRa partner concentration 90 nM)
Method in brief: as §1

[14] = tested on: PPARg DBDmut IVT, anti-PPARg (DBD mutation: PPARg1 K132A/R137A, NR concentration 270 nM)
Method in brief: as §1

[15] = tested on: PPARg homodimer (NR concentration 180 nM)
Method in brief: as §1

[16] = tested on: PXR:RXRa (NR concentration 270 nM, RXRa partner concentration 90 nM)
Method in brief: as §1

[17] = tested on: PXR homodimer (NR concentration 270 nM)
Method in brief: as §1

[18] = tested on: RARa:RXR (NR concentration 270 nM, RXRa partner concentration 90 nM)
Method in brief: as §1

[19] = tested on: RARa homodimer (NR concentration 270 nM)
Method in brief: as §1

[20] = tested on: RARb:RXRa (NR concentration 270 nM, RXRa partner concentration 90 nM)
Method in brief: as §1

Row | Sequence | PBM binding z-score [1] | PBM binding z-score [2] | PBM binding z-score [3] | PBM binding z-score [4] | PBM binding z-score [5] | PBM binding z-score [6] | PBM binding z-score [7] | PBM binding z-score [8] | PBM binding z-score [9] | PBM binding z-score [10] | PBM binding z-score [11] | PBM binding z-score [12] | PBM binding z-score [13] | PBM binding z-score [14] | PBM binding z-score [15] | PBM binding z-score [16] | PBM binding z-score [17] | PBM binding z-score [18] | PBM binding z-score [19] | PBM binding z-score [20]
1 | CCTCGGCGGACAGAAGGTCAGAGCTGTCCGCTTT | 1.18 | 1.29 | -0.126 | 0.771 | -1.09 | 1.64 | -0.606 | 0.898 | -0.662 | -0.0722 | -0.348 | -0.163 | -2.18 | -2.03 | 0.787 | 1.26 | -0.667 | 1.57 | -0.497 | 2.52
2 | CCTTACGGGTCACGAGGTTTTAGCACGACGAGCG | 6.33 | 4.19 | -0.186 | 3.4 | -0.145 | 5.72 | 6.51 | 6.3 | 2.95 | 4.7 | 4.32 | 5.48 | 0.0926 | 0.246 | 2.12 | 3.85 | -0.106 | 4.95 | 0.695 | 4.54
3 | CGTCCAAGGTCAAAGAGGTCAGTGAATGCCGAGT | 7.54 | 6.09 | 4.44 | 5.48 | 1.51 | 5.88 | 5.22 | 5.89 | 2.41 | 4.63 | 3.99 | 4.53 | 0.213 | -0.987 | 5.13 | 6.71 | 12.7 | 6.05 | 1.8 | 5.48
4 | ACTATTAGTAGAGACGAGGGCAACCGATAGGTTG | 0.0303 | 0.0981 | 0.152 | -0.117 | 0.12 | 0.455 | 1 | 1.21 | 0.245 | 0.958 | -0.0666 | 0.751 | 1.1 | 0.293 | 0.251 | 0.541 | 0.137 | 0.421 | 0.262 | 0.97
5 | ATCTTTAGGTAAAGATAGTTCAGTGAATGCAAAT | 0.178 | 4.41 | 0.491 | 0.995 | 0.495 | 0.508 | 0.63 | 0.465 | 0.338 | 0.506 | 0.996 | 0.866 | 1.02 | 1.16 | 0.255 | 1.01 | 0.329 | 0.518 | 1.15 | 0.913
6 | CCTTACGGGTCACTGATAGGTTATAGCATTTGGA | 5.04 | 4.27 | 0.473 | 3.53 | 0.0559 | 5 | 4.57 | 4.4 | 1.47 | 3.36 | 3.46 | 3.73 | 1.18 | 0.0564 | 2.47 | 3.6 | 0.321 | 4.43 | 1.27 | 4.02
7 | CCTAGCAGGCCAACCTGGGTCACTCAAGGCTTGA | 1.14 | 1.36 | -0.307 | 1.16 | -1.09 | 2.05 | 0.131 | 0.239 | -0.969 | -0.0466 | 1.14 | 1.46 | -0.885 | -0.95 | 0.425 | 1.46 | -0.576 | 1.44 | 0.141 | 1.96
8 | ATCTCTAGGTAACAGGTTCAGTGAAAGAGAGGAC | 0.507 | 0.677 | 0.529 | 0.67 | 1.09 | 1.8 | 2.61 | 2.9 | 1.5 | 2.78 | 3.85 | 3.15 | 1.83 | 1.35 | 1.4 | 0.871 | 1.43 | 0.854 | 0.973 | 0.893
9 | AGAACGAGGCCACGCTGAGTTGATAGCAGAGTAG | 0.0545 | -0.515 | -0.521 | -0.809 | -0.992 | 0.356 | 0.903 | 0.196 | -0.0987 | 0.189 | 3.08 | 2.31 | 0.24 | 0.0825 | -0.457 | -0.0371 | -0.451 | -0.283 | -0.379 | 1.17
10 | CGTCCAATGTCAGCAGGTCAGTGAAAGCGACGTG | 0.418 | 0.255 | -0.0257 | 0.392 | -0.161 | 1.22 | 0.115 | 0.0995 | -0.882 | -0.158 | 0.4 | 0.811 | -0.067 | -0.189 | 1.33 | 0.416 | -0.258 | 1.17 | 0.0652 | 2.6
11 | TTTCGGAGGACACGAAGGTCAGAGCTTTCCAGAG | 1.83 | 1.7 | 0.81 | 1.61 | -0.442 | 2.12 | 0.582 | 1.32 | 0.325 | 0.593 | 0.209 | 1.38 | -0.89 | -0.892 | 1.79 | 2.42 | 1.37 | 2.56 | 0.837 | 3.51
12 | TCATATATGTAAACAGGTGAAAGTCCGTAAGTTA | 0.999 | 1.09 | 0.211 | 1.51 | 0.115 | 1.84 | 1.67 | 2.97 | 3.81 | 3.19 | 2.85 | 1.7 | 1.25 | 1.22 | 0.985 | 1.08 | 0.358 | 1.24 | 0.262 | 0.572
13 | ATCTAAAGGTCGAGGTGAGTATAGAGAAAGGGAA | 4.67 | 4.45 | 0.751 | 3.06 | 1.17 | 4.61 | 3.83 | 4.02 | 1.72 | 3.16 | 0.937 | 2.41 | 1.38 | 1.16 | 2.16 | 2.7 | 1.07 | 3.32 | 1.18 | 4.33
14 | GCAGACAGGTGAAACGCAGGTAAGTCAGGGTGGC | -0.334 | -0.134 | -0.679 | -0.502 | -0.938 | 0.476 | 0.369 | -0.16 | -0.946 | -0.534 | 0.702 | 0.327 | -0.327 | -0.89 | -0.504 | -0.471 | -0.705 | 0.101 | -0.533 | 0.61
15 | ATCTCTAGGTAACCAAGTTCAGTGACTGCCGAAC | 0.544 | 1.09 | 1.07 | 0.872 | 0.838 | 1.24 | 0.732 | 1.15 | 0.402 | 0.958 | 4.09 | 2.78 | 0.981 | 0.674 | 1.09 | 2.14 | 2.22 | 0.968 | 1.12 | 1.14
